10 molecules from PubChem BioAssay (NCATS) can be followed below.

The other results are listed elsewhere or left out. Results filed as inconclusive are left out. The source made the active and inactive calls. Calls follow the shape of the dose curve; as a rule, active = well fitted inhibition curve with a large enough effect; inconclusive = small, poorly fitted or top-dose-only effect; inactive = no such curve, though single readings can be large or run the other way.
% is scaled to controls: 0 for no effect and ±100 for the full control effect; potency is read from the fitted curve at half-maximal effect.

DNA repair nuclease/redox regulator APEX1 (Homo sapiens), sequence (P27695 whole entry, looked up): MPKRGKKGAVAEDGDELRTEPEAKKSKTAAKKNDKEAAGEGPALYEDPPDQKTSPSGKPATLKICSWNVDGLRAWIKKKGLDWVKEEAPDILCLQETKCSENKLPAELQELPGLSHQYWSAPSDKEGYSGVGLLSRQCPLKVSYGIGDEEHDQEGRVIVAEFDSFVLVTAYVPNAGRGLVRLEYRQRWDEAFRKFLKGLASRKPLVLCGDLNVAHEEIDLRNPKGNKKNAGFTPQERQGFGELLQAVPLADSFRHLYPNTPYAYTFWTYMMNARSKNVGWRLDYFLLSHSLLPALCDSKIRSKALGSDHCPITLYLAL

For this assay, the target named is DNA repair nuclease/redox regulator APEX1 (Homo sapiens) (UniProt P27695). Nature of the assay: Confirmation qHTS Assay for Inhibitors of the Human Apurinic/apyrimidinic Endonuclease 1 (APE1) (AID 2572). Also: nearly all actives have a fitted effect of over 30% in size.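 As to activity change, negative = inhibition: fluorescence gain from purified APE1 cutting a TAMRA/BHQ-2 THF abasic duplex.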 The settings on record: purified APE1, fluorogenic abasic-site DNA cleavage; series mostly up to 57.1 µM; activity change, negative = inhibition: at the top concentration. From the text:
The apurinic/apyrimidinic endonuclease APE1 is the primary mammalian enzyme responsible for the removal of abasic (or AP) sites in DNA and functions centrally in the base excision DNA repair (BER) pathway. […] Thus, targeting APE1 could improve the efficacy of current treatment paradigms by promoting selective sensitization or protection of diseased and normal cells, respectively.
Inhibition of APE1 activity was screened by utilizing double-stranded short substrate containing tetrahydrofuran (THF) abasic site labeled with rhodamine-type fluorophore (TAMRA) at the 5'-end and with non-fluorescent Black Hole Quencher-2 (BHQ-2) at the opposing 3'-end. An increase in the fluorescence intensity due to incision of the abasic site by APE1 was used to measure the enzyme activity.
Assay Provider: David M. Wilson, III, National Institute on Aging, NIH
Screening Center PI: Austin, C.P.
Screening Center: NIH Chemical Genomics Center [NCGC]
1. Substrate: 50 nM final concentration of TAMRA/BHQ-2 substrate dispensed throughout the plate.
2. Enzyme: […] nM APE1 final concentration in columns 1, 2, 5-48. Column 1 is neutral (100% activity)
3. Control: Pintool transfer of control inhibitor NSC-13755 to column 2 of all assay plates. Two-fold, 16 pt dilution in duplicate to produce final concentrations in the […] uM - […] nM range.
3. Buffer columns in columns 3 and 4 were used as negative control (no enzyme).
Three uL of enzyme were dispensed to 1536-well Greiner black solid bottom plates. Compounds (23 nL) were transferred via Kalypsys pintool. The plates were incubated for 15 min at room temperature, and then 1 uL of substrate solution was added to start the reaction. The plates were immediately transferred into ViewLux High-throughput CCD imager (Perkin-Elmer) in order to measure the reaction progress in kinetic mode (three reads every 60 seconds) using 525 nm excitation and 598 nm emission fluorescence protocol. The fluorescence intensity difference between the third and the first time points was used to compute reaction progress.
In general terms: Quantitative high-throughput screening tests each substance at several concentrations.
Consider `CC(=O)NS(=O)(=O)c1ccc(NC(=O)C2C3C=CC(C3)C2C(=O)O)cc1` (stereo not given), for which the “activity change, negative = inhibition” value was -15.6% (inactive).
`O=C(NCc1ccccn1)c1ccc2nc(-c3ccco3)c(-c3ccco3)nc2c1`: the Potency is 8.91 µM (active).
`N/C(=N\OC(=O)Nc1ccccc1)c1ccno1`: the “activity change, negative = inhibition” value is -7% [at 24.4 µM] (inactive).
Turning to `Cc1ccc(-c2nc(SCC(=O)Nc3ccccc3OC(F)F)c3c(C)c(C(=O)O)sc3n2)cc1`, the Potency is 7.94 µM (active).
In the case of `Cc1ccc(Cc2cnc(N)s2)o1`, the “activity change, negative = inhibition” value is -10.3% [at 24.4 µM] (inactive).
As to `COc1ccc(NC(=O)CSc2nc(NS(=O)(=O)c3ccc(C)cc3)cc(=O)[nH]2)cc1`, the Potency is 39.8 µM (active).
Same read-out and setting: under `Cc1cc(C)c2nc(-c3ccco3)cc(C(=O)O)c2c1` stands 12.6 µM (active).
Still for that read-out and setting: as for `N#Cc1ccccc1CN1C(=O)S/C(=C/c2cccn2-c2cccc(C(=O)O)c2)C1=O`, the figure is 14.1 µM (active).
As for `CCOCN(C(=O)Cn1c(C(C)O)nc2ccccc21)c1c(C)cccc1CC` (stereo not given), the “activity change, negative = inhibition” value was -11.3% (inactive).
Take `CC(C)(C)C(=O)OCc1nc(-c2ccc(O)c(O)c2)cs1`: the Potency was 11.2 µM (active).
